Test in all cases: NCI-60 one-dose screen, 48 h (100 = growth as untreated, 0 = no growth, -100 = all killed)
Assay [1] concerns HT29 colon. The settings on record: 10 µM unless noted.
The test system of assay [2] is U251 CNS. To be noted: 10 µM unless noted.
In assay [3] the test system is PC-3 prostate. The settings on record: 10 µM unless noted.
The test system of assay [4] is UACC-62 melanoma. To be noted: 10 µM unless noted.
Assay [5] concerns LOX IMVI melanoma. The settings on record: 10 µM unless noted.
In assay [6] the test system is SK-MEL-28 melanoma. To be noted: 10 µM.
Assay [7] has as its system SK-MEL-2 melanoma. The settings on record: 10 µM unless noted.
The subject of assay [8] is EKVX NSCLC. To be noted: 10 µM unless noted.
The test system of assay [9] is SN12C renal. To be noted: 10 µM unless noted.
Assay [10] deals with UO-31 renal. To be noted: 10 µM unless noted.
The subject of assay [11] is TK-10 renal. To be noted: 10 µM unless noted.
For assay [12], the system named is ACHN renal. The settings on record: 10 µM unless noted.
Assay [13] deals with CAKI-1 renal. The settings on record: 10 µM unless noted.
Assay [14] relates to CCRF-CEM leukemia. To be noted: 10 µM unless noted.
Assay [15] relates to MOLT-4 leukemia. The settings on record: 10 µM unless noted.
Assay [16] deals with SR leukemia. The settings on record: 10 µM unless noted.
In assay [17] the test system is SK-MEL-5 melanoma. To be noted: 10 µM unless noted.
In assay [18] the test system is A498 renal. To be noted: 10 µM unless noted.
Assay [19] relates to SNB-19 CNS. To be noted: 10 µM unless noted.
In assay [20] the test system is SNB-75 CNS. The settings on record: 10 µM unless noted.

This is part of a sample that, as a whole, favours compounds with a hit. Of some 83,000 tested, about 20% had one in any assay.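 Percent growth is the endpoint: 0 to 100 indicates growth inhibition (40 means 60% inhibition), 0 means no net growth, and negative values indicate cell death.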 A number with no mark means an inactive call. The source made the active and inactive calls. Rule for the calls: active = growth percent below 10; inactive = the rest.

In the case of `O=C(CN1C=NC2C(N3CCOCC3)=NC=NC21)c1ccc(Br)cc1` (centres undefined), the growth in assay [1] is 107%; in [2], 99.8%; in [3] it was 95.5%; in assay [4] it was 93.1%; in assay [5], 97.3%; in [6], 111%. Further, the growth in assay [7] was 94.4%; in assay [8] it was 97.6%; in assay [9] it was 98.3%; in assay [10], 78.6%; in assay [11], 117%; in assay [12], 103%. Also, the growth in assay [13] is 85.4%; in [14], 105%; in assay [15], 105%; in assay [16], 104%.

With `COc1c(B(O)O)cccc1-c1nc2ccc3[nH]ncc3c2c2c1C1CCC2C1` (centres undefined), the growth in assay [1] was 71.9%; in [2] it was 66.4%; in assay [3], 76.9%; in assay [17], 75.7%; in assay [4] it was 70.3%; in [5], 52%. For the same compound, the growth in assay [6] was 104%; in assay [7], 80.8%; in assay [8], 101%; in [9] it was 59.8%; in [10], 29.3%; in assay [11], 44.2%. The growth is 63.2% in assay [12]; 1.43% (active) in assay [13]; 87.2% in assay [18]; 20.5% in assay [14]; 52.8% in assay [15].

For `CC(C)Cn1c2c(c(=S)[nH]c1=O)CCC2`, the growth in assay [1] is 111%; in assay [19] it was 97.6%; in assay [2], 102%; in assay [3], 104%; in assay [4] it was 96.1%; in assay [5], 101%. In addition, the growth was 118% in assay [6]; 98.2% in assay [7]; 102% in assay [8]; 97.6% in assay [9]; 86% in assay [10]; 102% in assay [11]. In addition, the growth in [13] was 89.1%; in [14], 99.3%; in assay [15], 108%; in [16] it was 106%.

With `CCN1C(=O)N(c2ccccc2)C2NN=c3s/c(=C4\C(=O)N(C(C)C)c5ccccc54)c(=O)n3C21` (centres undefined), the growth is 9.74% (active) in [1]; 35.7% in [19]; 25.9% in assay [2]; 25.7% in assay [3]; 37.6% in assay [4]; 31.4% in assay [5]. Also, the growth in [6] was 62.8%; in assay [7], 48.8%; in assay [8] it was 55.9%; in [9], 38.7%; in assay [10], 55.6%; in assay [11], 74.9%. The growth in [12] is 37.1%; in assay [13] it was 49.1%; in [14], 15.1%; in assay [15], 20.9%; in assay [16] it was 14.6%.

Take `COc1ccc(/C=c2\sc3n(c2=O)NC2C(N=3)N(C)C(=O)N2C)cc1` (centres undefined): the growth in assay [1] was 103%; in assay [19], 94.1%; in assay [2], 101%; in [3] it was 95.6%; in [4], 89.1%; in assay [5] it was 92.8%. Also, the growth in assay [6] is 104%; in assay [7], 103%; in assay [8], 98.4%; in assay [9], 101%; in assay [10], 77.6%; in assay [11], 112%. In addition, the growth in assay [12] was 105%; in assay [13] it was 85%; in [14], 95.7%; in assay [15], 102%; in [16], 86.8%.

As to `O=C(Nc1ccc(N2CCNCC2)cn1)c1[nH]ncc1Nc1ncnc2sc3c(c12)CCC3`, the growth in [20] was 85.7%; in assay [19] it was 10.7%; in [2], -71.9% (active); in [3], -30.6% (active); in [17] it was 59.7%; in assay [4], 38.9%. In addition, the growth in assay [5] was -79.6% (active); in assay [6], -40.3% (active); in [7], 89.7%; in assay [8] it was 83.8%; in [9], 53.6%; in [10], 72.6%. The growth in assay [11] was 95.2%; in assay [12] it was -76.5% (active); in assay [13], 54.3%; in assay [18], 70.2%; in [14], -7.26% (active); in [15], 14.3%. Further, in [16], the growth was 0.52% (active).

In the case of `COc1ccccc1C(=O)/C=C/c1ccccc1`, the growth was 56.6% in assay [1]; 82.8% in [19]; 43.8% in assay [2]; 75.3% in assay [3]; 85.2% in [4]; 76.2% in [5]. Further, the growth was 105% in [6]; 104% in assay [7]; 97.8% in assay [8]; 83.5% in [9]; 73.4% in assay [10]; 90.5% in assay [12]. Moreover, the growth in assay [13] was 90.4%; in [18], 98.8%; in [14] it was 46.3%; in [15], 81.1%; in [16], 43.1%.

As for `CCCSC1=NC2C(N(CC)C(=O)N2CC)N1/N=C/C=C/c1ccccc1[N+](=O)[O-]` (centres undefined), the growth in assay [1] was 9.1% (active); in assay [19], 29.6%; in assay [2], 21.7%; in assay [3] it was 24.9%; in assay [4] it was 36.6%; in [5], 37.7%. Also, the growth is 63.5% in assay [6]; 48.6% in [7]; 53.6% in [8]; 40.6% in assay [9]; 44% in assay [10]; 85.1% in assay [11]. The growth is 41.5% in assay [12]; 44.1% in assay [13]; 16% in assay [14]; 18.6% in [15]; 9.32% (active) in assay [16].

Consider `Cc1nc(Nc2ccccn2)sc1C(=O)/C=C/c1ccc(Cl)cc1`, for which the growth is 11.9% in [20]; 32.7% in [19]; 14.8% in assay [2]; -32.4% (active) in assay [17]; 48.2% in assay [4]; 15.8% in assay [5]. For the same compound, the growth in assay [6] was 61.8%; in assay [7] it was 31.6%; in assay [8], 27.8%; in assay [9], 32%; in assay [10], 28.6%; in [11], 61.5%. For the same compound, the growth in [12] was 23.2%; in [13] it was 27.9%; in assay [18], 6.49% (active); in assay [14] it was 17.1%; in [15], 17.2%; in assay [16], 15.6%.

Values taken from PubChem BioAssay (NCI).
